# Reference: the supplement of paper PMC3334620
# Over roughly 33,000 sequences, “E-score (-0.5 to 0.5)” has its median near -8e-05; the highest 2% begin near 0.23. The entries come from a sample that favours the highest values as a whole.
# Molecular target: T1, Nrg2 (UniProt P38082)
# T1 sequence: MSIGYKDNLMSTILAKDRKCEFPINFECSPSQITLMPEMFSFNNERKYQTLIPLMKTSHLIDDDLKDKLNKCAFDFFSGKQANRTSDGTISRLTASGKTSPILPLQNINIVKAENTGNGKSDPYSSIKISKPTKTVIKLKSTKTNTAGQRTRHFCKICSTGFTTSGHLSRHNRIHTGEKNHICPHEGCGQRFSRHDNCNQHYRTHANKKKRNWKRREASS
# Assay: PBM E-score (8-mer binding enrichment) (E-score (-0.5 to 0.5)); higher = stronger / more preferred TF binding
# Settings: protein concentration: 100 nM; construct: GST-full length
# Experimental: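 Universal 'all 10-mer' protein binding microarrays (Agilent AMADID 015681) probed with GST-tagged S. cerevisiae TFs (full-length or DBD) made by in vitro transcription/translation (PURExpress), about 100-200 nM. Bound TF was detected with fluorescent anti-GST. Each ungapped 8-mer (which stands for itself and its reverse complement) is scored by the PBM enrichment score (E-score), a modified Wilcoxon-Mann-Whitney statistic from -0.5 to +0.5, computed with the Universal PBM Analysis Suite. Scale: above 0.35 generally sequence-specific binding.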
row,Sequence,PBM E-score
1,GGGGTCTA,0.203
2,GAGTCAGC,-0.151
3,TAGCGTGA,0.0132
4,CACAGGGA,0.139
5,CAAGCGCC,-0.196
6,CGGGACCG,-0.0394
7,TATATCGA,0.278
8,ATTCAGGC,0.106
9,ACTGCTCC,0.0162
10,AAGCCACA,-0.101
11,CACAAGAG,0.14
12,CGGGCTAC,-0.0936
13,AAACCCAA,0.0986
14,AGATTGCG,0.00885
15,TCGTGAGA,-0.0385
16,GAAGGCAC,0.0779
17,AAGTAATA,-0.00088
18,TACTAATA,0.0648
19,CAATACAA,0.275
20,CAAATGCG,0.268
21,ATGGCCCA,-0.0568
22,AATATTAG,0.256
23,GACTACGC,-0.187
24,CCATGCAA,0.247
25,CAGCAAGC,-0.226

row,Sequence,PBM E-score
1,GTGTAGTA,-0.0167
2,AGTGCACG,0.0226
3,ACCCTAAC,0.116
4,ACGTTTCC,-0.16
5,AGCAGTGA,0.234
6,TATTAGAA,0.249
7,ACTTTAAA,0.0738
8,CTCATCAC,-0.0539
9,AGCCGCGA,-0.0535
10,GCTCGAAC,0.191
11,ATCCCTGC,0.157
12,ACTCTAGA,-0.0152
13,ACAGGGAG,-0.147
14,ATGGAATA,0.235
15,CGGTGAAG,-0.222
16,CGGCTTGC,0.237
17,CGCAACTA,0.244
18,CTTGTTTC,0.0127
19,CCGCGGTA,0.119
20,CCTATCGC,-0.134
21,CAAGGGAC,0.261
22,GATACTGA,0.0997
23,CAACACTA,0.147
24,GTCAGCAC,-0.0154
25,TATTGCAA,0.253

row,Sequence,PBM E-score
1,CTGGACCC,0.275
2,ATAATTAA,0.264
3,GGCGAACA,-0.00418
4,GTGAACGA,-0.00481
5,CAGTACGA,0.206
6,GAAAGAAC,0.0456
7,ACTAGTAG,0.0854
8,ATGGGTTA,0.0918
9,GGGTTTAA,0.0664
10,AATTGGGT,0.26
11,GGAACAAC,0.133
12,AGAAGTAC,-0.0369
13,GGATACAA,0.0295
14,CCGCCAGA,-0.0239
15,CTTGTTAA,0.0818
16,ATGGCAGG,0.12
17,ATCTTGCA,0.256
18,ATGCAAGC,0.0922
19,GAAAATGA,-0.0055
20,AGTCTCGG,-0.0965
21,ATACATAA,0.0727
22,AACAGGGG,0.105
23,AGGGTCCG,0.374
24,ATGCGACA,0.0603
25,AACCCGGG,0.255

row,Sequence,PBM E-score
1,TTGAACAA,-0.0525
2,GACAAAAC,0.274
3,ACGACGTA,-0.166
4,AATTATAC,0.122
5,CAATGGAA,0.131
6,ATCAATTC,0.107
7,ACATAGTA,0.0458
8,AAACCGCA,-0.0776
9,TTAGTAAA,0.169
10,GACGGATC,-0.153
11,CATAAATA,0.046
12,ATGCATCG,0.0353
13,TGCGCTAA,0.0259
14,ACCAACAG,-0.00807
15,ATTTATCG,0.0781
16,GCGATACA,-0.00403
17,CACATAAG,0.0356
18,ACGAATTA,0.1
19,ATTGTTAA,0.0152
20,CACGCGAA,-0.135
21,AGCTATAC,-0.101
22,ATTGTGCG,-0.0707
23,GCATTGCC,-0.0164
24,GAGCTCGA,0.183
25,ATAATACA,0.282

row,Sequence,PBM E-score
1,GACCAGTA,-0.174
2,TTATTAAA,0.196
3,AATAGTTA,0.0707
4,CAACAAAC,0.0713
5,CTCTTGAA,-0.0353
6,AACATAAA,-0.0006
7,ACTATTAA,0.175
8,CTCGGCCA,0.104
9,TCCACCGA,-0.0753
10,ATATATAT,0.107
11,AGCCGACT,-0.111
12,ACTAGCTA,0.0559
13,ACGCAGCT,0.0108
14,CGCGCTAA,0.259
15,AAATGCGG,0.0989
16,ACTCATTC,0.117
17,CCCCTTGA,0.2
18,CTTAGGAA,-0.0218
19,AACACTAC,0.0505
20,CTAGGCAC,-0.162
21,ATACTGAG,0.255
22,TAAGCAAA,0.0437
23,ATTTACAA,0.0879
24,CGCTTGAA,0.263
25,GCCCCTTA,0.114

row,Sequence,PBM E-score
1,CCAACCTA,-0.118
2,CAGGGTGC,0.19
3,CTAAGAGA,-0.0214
4,AGGGGATC,0.0237
5,AATTCTAT,-0.0322
6,AGGTCCAC,-0.199
7,CGCGCGCC,0.211
8,AACCCGTA,-0.0217
9,GGCGGGCA,-0.0772
10,GGTAGACC,-0.00427
11,AACCCCAA,0.147
12,GACAATAC,0.232
13,ACAGGGAT,0.295
14,ACAGGGTA,0.349
15,AAATTCCA,0.254
16,AGTGTATG,0.0501
17,CTCTCAAC,-0.121
18,CTAATTGA,0.0446
19,CTTACCAA,0.069
20,CTCGCGAC,0.192
21,CGGAGCAA,0.0265
22,CACCTGAA,0.0424
23,ACACTAGC,-0.00995
24,AAGGGTGT,0.0853
25,CCCCTAGA,0.117

row,Sequence,PBM E-score
1,AAATATTA,0.247
2,ATCTGCGA,0.0624
3,TGTTGTAA,0.102
4,TACTAAAA,0.0854
5,CACAGGGC,0.179
6,ATCCCCAC,0.247
7,CAATCGAA,0.258
8,AAACAAAC,-0.0324
9,AGCCAAAC,0.121
10,GAATACAA,0.107
11,CAGCCAGC,-0.115
12,CATCAGGC,-0.00739
13,CAGATATC,0.133
14,GGCTTCTA,-0.075
15,GTAGTCTA,-0.118
16,ATTAAAAA,0.246
17,GGACCCTA,0.305
18,ACATATAA,0.211
19,GAGGGCAC,-0.111
20,AAGTATTA,0.129
21,ATTATACG,0.252
22,ATCAGATG,-0.0502
